Many of the other results were omitted from the sample, so hits are more common in it than they were.
mcGAS MS inh = inhibitors of mouse cGAS | Q8C6L5 | recombinant mouse cGAS, cGAMP by RapidFire MS | inhibition, % at 12.5 µM | 0.18% of 130,000 active;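 active = inhibition of cGAS enzyme activity at or above 60%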;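 also: enzyme stimulated by 45 bp dsDNA with ATP and GTP substrates; cGAMP share of summed cGAMP plus half ATP and half GTP signals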
Target sequence (Q8C6L5 whole entry, looked up): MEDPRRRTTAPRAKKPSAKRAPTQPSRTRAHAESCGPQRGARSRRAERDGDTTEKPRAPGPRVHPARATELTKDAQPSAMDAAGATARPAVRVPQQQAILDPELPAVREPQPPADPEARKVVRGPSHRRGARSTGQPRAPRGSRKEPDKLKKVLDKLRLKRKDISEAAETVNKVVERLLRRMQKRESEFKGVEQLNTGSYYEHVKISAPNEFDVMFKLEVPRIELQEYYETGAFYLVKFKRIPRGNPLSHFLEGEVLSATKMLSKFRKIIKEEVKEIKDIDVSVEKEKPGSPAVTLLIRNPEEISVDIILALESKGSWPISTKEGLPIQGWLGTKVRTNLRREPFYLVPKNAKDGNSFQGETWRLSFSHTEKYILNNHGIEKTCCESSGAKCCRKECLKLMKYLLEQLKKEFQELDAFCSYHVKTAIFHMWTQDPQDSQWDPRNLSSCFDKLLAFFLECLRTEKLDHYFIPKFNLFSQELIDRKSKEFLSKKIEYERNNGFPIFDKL
Starred values were filed as active, the others as inactive.

SMILES	mcGAS MS inh
O=c1c2cnc3ncnn3c2ccn1-c1ccc2c(c1)OCO2	-7
CCN(CC)C(=S)SC(C)C(=O)NC1CC1 (stereo not drawn)	-4
Oc1ccc2ccccc2c1N=Nc1c(O)ccc2ccccc12	-12
N#Cc1c(N)oc2c3c(c(O)cc12)C(=O)c1ccccc1C3=O	68*
C#CCN(CC#CC)C(=O)Nc1cccnc1OC	-2
CCN1CCN(C(=O)C(C)Sc2nc3ccc(Cl)cc3c(=O)n2CC(C)C)CC1 (stereo not drawn)	0
CCOc1ccc(OCCCOc2cccc(C)c2C)cc1	-8
O=S(=O)(c1ccccc1NC(C1CC1)C1CC1)C(F)(F)F	-19
O=C1N=c2ccccc2=C1c1sc(N2CCCCC2)nc1O	88*
O=C(NC(Cc1cccnc1)C(=O)Nc1cc(-c2ccncc2)c[nH]c1=O)OCC1c2ccccc2-c2ccccc21 (stereo not drawn)	0
Cc1cc(C(=O)N2CCCC2c2cccs2)ccc1N1CCNC1=O (stereo not drawn)	-11
Oc1c(Br)cc(C=NNc2ccccn2)cc1Br	74*
CSc1cccc(NC(=S)NCC2CCCO2)c1 (stereo not drawn)	-7
Cn1c2ccccc2n2c(=N)c3cc([N+](=O)[O-])ccc3c(C#N)c12	-10
COC(=O)c1c(N)sc2c1CCC2	-7
Cc1cc(N2C(=O)c3oc4ccccc4c(=O)c3C2c2cccc(Cl)c2)no1 (stereo not drawn)	-1
Cc1cc(O)c(C=O)c(O)c1C(=O)O	82*
CC(C(=O)Nc1ccc(Cl)cn1)N(C)Cc1ccsc1 (stereo not drawn)	83*
Cc1cc(C)n(-c2cncc(N3CCCC(C(N)=O)C3)n2)n1 (stereo not drawn)	6
O=S(=O)(N1CCCC1)N1CCc2c(ncnc2N2CCOCC2)C1	-1
N#Cc1ccc(N=Nc2c(-c3ccc([N+](=O)[O-])cc3)[nH]n(-c3ccccc3)c2=O)cc1	-3
O=C(COCC(=O)Nc1nc(-c2cccs2)cs1)Nc1nc(-c2cccs2)cs1	-7
CN(C)c1ccc(C(=O)Nc2cc(N3CCOC3=O)ccc2F)cc1F	-6
COc1ccccc1C1=COc2cc(OCc3ccc(C)cc3)ccc2C1O (stereo not drawn)	-1
CCCc1noc(C(C)N2CCCN(C(=O)c3ccccc3Cl)CC2)n1 (stereo not drawn)	76*
SMILES	mcGAS MS inh
CCN(CC)C(=O)CSC(=Nc1ccccc1)NC#N	5
OC[C@H]1O[C@@H](Oc2ccc(O)cc2)[C@H](O)[C@@H](O)[C@@H]1O	-10
Nc1nnc(Sc2ncc([N+](=O)[O-])s2)s1	67*
Cn1ccnc1CN1CCCC(CCNS(C)(=O)=O)C1 (stereo not drawn)	-4
CCOC(C)c1nc(CN2CCc3cc(Br)ccc32)cs1 (stereo not drawn)	-1
O=C1NC(=S)SC1=Cc1cccnc1	19
Cc1[nH]ncc1CCCNc1ccc(C(=O)N2CCC(C)CC2)cn1	-12
c1ccc(COCc2c(-c3ccccc3)ncn2CC2CCCO2)cc1 (stereo not drawn)	-19
N#Cc1ccccc1NC(=O)c1c(-c2ccccc2)c(-c2ccccc2)n[nH]c1=O	-3
COc1ccc2c([N+](=O)[O-])c(-n3nnc4ccccc43)[nH]c2c1	7
NCC1CCN(Cc2nc3ccccc3[nH]2)C1 (stereo not drawn)	18
O=C(Nc1ncc([N+](=O)[O-])s1)c1ccc(=O)n(Cc2ccc(F)cc2)c1	9
COC(=O)CC(C)C(=O)NC(C)C(C)(C)C (stereo not drawn)	-9
CCOc1ccc(C(=O)N2CCN(c3ncccn3)CC2)cc1	-1
O=C(c1ccco1)N1CCN(C(=O)c2ccc(Br)o2)CC1	-5
Cc1ccc(C(=O)N[C@@H]2CC[C@@H](N)C2)c(=O)[nH]1	-8
CC(C(=O)Nc1ccccc1)N(C)Cc1ccc(Cl)cc1 (stereo not drawn)	-7
Nc1nncn1C(=O)c1ccc(Br)o1	82*
Cc1nc2c3ccccc3ncn2n1	-2
O=c1c(O[C@@H]2O[C@H](CO)[C@@H](O)[C@H](O)[C@H]2O)c(-c2ccc(O)c(O)c2)oc2cc(O)cc(O)c12	11
Cc1ccc(NC(=O)c2ccc(S(N)(=O)=O)c(C)c2)cc1C	-11
CCN(CCCn1cncn1)CC(=O)Nc1c(Cl)cccc1Cl	-15
Cc1c(C(=O)NCCc2ccccc2)[nH]c2c1C(=O)CC(C)(C)C2	-16
CCOC(=O)Nc1cccc(C(=O)n2ccccc2=NC(C)C)c1	4
O=C(CSc1nc2c(cnn2CCO)c(=O)[nH]1)N1CCCCCC1	-27
O=c1/c(=C/c2ccc([N+](=O)[O-])cc2)sc2nc3cc(Br)cnc3n12	85*

Assay outcomes: PubChem, Fisher Drug Discovery Resource Center
